Results published in PubChem BioAssay AID1159580 (chemical genetic matrix, 2015).
“And” between values parts separate entries of the source, which are not always exact repeats. Identical values can stand only once. Among all 5,500 compounds or so, about 2,000 (36%) were called active. About 18% were inconclusive and are not listed. Rule as the data show it: active = normalized growth mostly below about 0.91 (no sharp cut-off); inconclusive = no clear call, values can overlap the other calls; inactive = mostly above about 0.92. The list shows a part of the results.

Experiment: chemical genetic growth profiling, strain panel (AID 1159580);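 also: tested at 20 µM; growth read once vehicle control cultures reached saturation at 30 °C; 1 = growth at the plate median or of vehicle wells; lower values mean less growth of the strain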
Conditions: S. cerevisiae deletion strains, growth OD

Measured: normalized growth

CCOC(=O)[C@H](CCc1ccccc1)N[C@@H](C)C(=O)N1[C@H](C(=O)O)C[C@@H]2CCC[C@@H]21
inactive: locus YAL013W, strain DEP1, stronger effect = lower value 1.01 | locus YAL021C, strain ccr4, stronger effect = lower value 1.01 | locus YAL026C, strain drs2, stronger effect = lower value 0.985 | locus YAL030W, strain snc1, stronger effect = lower value 0.995 | locus YBL061C, strain skt5, stronger effect = lower value 0.984 | locus YBR009C, strain hhf1, stronger effect = lower value 0.995 | locus YBR021W, strain FUR4, stronger effect = lower value 1 | locus YBR023C, strain chs3, stronger effect = lower value 0.983 | locus YBR171W, strain sec66, stronger effect = lower value 0.971 | locus YBR229C, strain ROT2, stronger effect = lower value 1.01 | locus YBR231C, strain swc5, stronger effect = lower value 0.982 | locus YBR279W, strain paf1, stronger effect = lower value 0.979 | locus YCL011C, strain gbp2, stronger effect = lower value 0.981 | locus YCL016C, strain dcc1, stronger effect = lower value 0.985 | locus YCL029C, strain bik1, stronger effect = lower value 1.01 | locus YCL061C, strain MRC1, stronger effect = lower value 0.982 | locus YCL069W, strain vba3, stronger effect = lower value 0.977 | locus YCR088W, strain abp1, stronger effect = lower value 0.978 | locus YDL005C, strain med2, stronger effect = lower value 0.981 | locus YDL035C, strain GPR1, stronger effect = lower value 1.01 | locus YDL040C, strain nat1, stronger effect = lower value 0.981 | locus YDL074C, strain BRE1, stronger effect = lower value 1.02 | locus YDL101C, strain DUN1, stronger effect = lower value 1.01 | locus YDL134C, strain PPH21, stronger effect = lower value 1.01 | locus YDL185W, strain tfp1, stronger effect = lower value 0.998 | locus YDL192W, strain arf1, stronger effect = lower value 1.02 | locus YDR001C, strain nth1, stronger effect = lower value 0.978 | locus YDR069C, strain doa4, stronger effect = lower value 1.01 | locus YDR101C, strain arx1, stronger effect = lower value 1.01 | locus YDR137W, strain rgp1, stronger effect = lower value 0.946 | locus YDR150W, strain NUM1, stronger effect = lower value 1.01 | locus YDR159W, strain sac3, stronger effect = lower value 0.987 | locus YDR162C, strain NBP2, stronger effect = lower value 1.03 | locus YDR195W, strain ref2 0.97 | locus YDR297W, strain sur2, stronger effect = lower value 0.981 | locus YDR318W, strain mcm21, stronger effect = lower value 1.02 | locus YDR334W, strain swr1, stronger effect = lower value 0.978 | locus YDR335W, strain msn5, stronger effect = lower value 0.985 | locus YDR388W, stronger effect = lower value 1.01 | locus YDR392W, strain spt3, stronger effect = lower value 0.974 | locus YDR502C, strain sam2, stronger effect = lower value 1.01 | locus YEL003W, strain gim4, stronger effect = lower value 0.981 | locus YEL037C, strain rad23, stronger effect = lower value 0.982 | locus YEL061C, strain CIN8 (second series), stronger effect = lower value 0.98 | locus YEL061C, strain CIN8, stronger effect = lower value 1.01 | locus YER015W, strain faa2, stronger effect = lower value 0.989 | locus YER016W, strain bim1, stronger effect = lower value 0.993 | locus YER110C, stronger effect = lower value 1.01 | locus YER111C, strain swi4, stronger effect = lower value 0.976 | locus YER155C, strain BEM2 (second series), stronger effect = lower value 0.972 | locus YER155C, strain BEM2, stronger effect = lower value 1 | locus YER167W, strain BCK2, stronger effect = lower value 1.01 | locus YFR010W, strain ubp6, stronger effect = lower value 0.989 | locus YGL078C, strain dbp3, stronger effect = lower value 1.01 | locus YGL086W, strain mad1, stronger effect = lower value 1.02 | locus YGL167C, strain pmr1, stronger effect = lower value 0.979 | locus YGL173C, strain kem1, stronger effect = lower value 0.969 | locus YGL227W, strain vid30, stronger effect = lower value 0.979 | locus YGL240W, strain doc1, stronger effect = lower value 1 | locus YGL248W, strain PDE1, stronger effect = lower value 1.01 | locus YGL253W, strain hxk2, stronger effect = lower value 0.996 | locus YGR078C, strain PAC10, stronger effect = lower value 1.01 | locus YGR135W, strain pre9, stronger effect = lower value 1.02 | locus YGR229C, strain SMI1, stronger effect = lower value 1.01 | locus YGR252W, strain gcn5, stronger effect = lower value 1.03 | locus YHR013C, strain ard1, stronger effect = lower value 0.956 | locus YHR027C, strain rpn1, stronger effect = lower value 0.979 | locus YHR030C, strain SLT2, stronger effect = lower value 1 and 1.01 | locus YHR079C, strain IRE1 (second series), stronger effect = lower value 1.01 | locus YHR079C, strain IRE1, stronger effect = lower value 1 | locus YHR094C, strain hxt1, stronger effect = lower value 1.02 | locus YHR129C, strain ARP1, stronger effect = lower value 1.01 | locus YHR142W, strain chs7, stronger effect = lower value 0.971 | locus YHR200W, strain rpn10, stronger effect = lower value 1.02 | locus YIL066C, strain RNR3, stronger effect = lower value 1.01 | locus YIL073C, strain SPO22, stronger effect = lower value 1.07 | locus YIL125W, strain kgd1, stronger effect = lower value 1.03 | locus YIR030C, strain dcg1, stronger effect = lower value 1.02 | locus YJL092W, strain hpr5, stronger effect = lower value 0.981 | locus YJL095W, strain BCK1 (second series), stronger effect = lower value 0.985 | locus YJL095W, strain BCK1, stronger effect = lower value 1 and 0.991 | locus YJL115W, strain asf1, stronger effect = lower value 0.986 | locus YJL129C, strain trk1, stronger effect = lower value 0.987 | locus YJL134W, strain LCB3, stronger effect = lower value 1.01 | locus YJL154C, strain vps35, stronger effect = lower value 0.978 | locus YJL164C, strain tpk1, stronger effect = lower value 0.995 | locus YJL166W, strain qcr8, stronger effect = lower value 0.99 | locus YJL168C, strain set2, stronger effect = lower value 1.02 | locus YJL187C, strain SWE1 (second series), stronger effect = lower value 1.01 | locus YJL187C, strain SWE1, stronger effect = lower value 0.985 | locus YJR043C, strain POL32, stronger effect = lower value 1.01 | locus YJR066W, strain TOR1, stronger effect = lower value 0.955
